Source: PubChem BioAssay
Shown is part of a subset that was picked to be rich in hits.
Pf Dd2 growth – Plasmodium falciparum Dd2 growth inhibition. P. falciparum Dd2 growth, SYBR Green, 72 h. AID 1347417. 120,000 compounds, 4.3% hits. Potency, µM (highest dose often 28.9 µM), inactives show at the highest dose activity, negative = inhibition, actives largely listed as inhibitors; active = well fitted inhibition curve with a large enough effect;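 note: plate controls were DMSO vehicle for no effect and reference drug for full effect; nearly all actives have a fitted effect of over 65% in size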
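Infected erythrocytes (Dd2, 0.3% parasitemia, 2.5% hematocrit final) are added to compound in RPMI-1640/Albumax II medium, grown 72 h at 37C in low oxygen, then lysed with saponin/Triton-X containing SYBR Green and read by fluorescence.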
Numbers without * were called inactive; [ ] = remark or other dose. Potency is the fitted concentration of half-maximal effect.

Screening CC(=O)Nc1ccc(CN2CCc3nc(C4CC4)nc(-c4ccc(O)cc4)c3CC2)cc1 returned Pf Dd2 growth inactive.
Screening CC(CNC(=O)C1CCC(=O)N(C2CC2)C1)(c1ccccc1)c1ccccc1 (stereo unspecified) returned Pf Dd2 growth 1%.
`NC(=O)CN1CCC(C(=O)NCc2cc(-c3ccc(Cl)cc3)on2)CC1` gave Pf Dd2 growth inactive.
`O=C(c1ccccc1)N1CCCCC12Cc1ccccc1NC2=O` (stereo unspecified) gave Pf Dd2 growth inactive.
For C=C[C@H]1CN2CC[C@H]1C[C@@H]2CNC(=O)c1ccc(N(C)C)cc1 the results were Pf Dd2 growth -5%[44.1 µM].
`COc1ccc(-c2nc3c(c(=O)[nH]2)CCN(C(=O)c2ccccc2)C3)cc1` gave Pf Dd2 growth inactive.
Screening Cc1ccc(NC(=O)c2c(C)oc3ccc(O)c(CN4CCCCCC4)c23)c(C)c1 returned Pf Dd2 growth 1.1µM*.
For CC(C)CCNC(=O)C1C(c2cccc(NC(=O)c3ccco3)c2)OC(=O)N1Cc1ccccc1 (stereo unspecified) the results were Pf Dd2 growth inactive.
Screening CN1CCCC2(CCN(C(=O)c3sccc3S(N)(=O)=O)C2)C1=O (stereo unspecified) returned Pf Dd2 growth -14%.
Screening CC(=O)Nc1ccc(NC(=O)c2ccc3c(c2)N(Cc2cccc(Cl)c2)C(=O)c2ccccc2S3=O)cc1 (stereo unspecified) returned Pf Dd2 growth 11µM*.
Screening Cc1noc(C)c1C(=O)N1C[C@@H](CO)[C@H](c2ccccn2)C1 returned Pf Dd2 growth -11%.
Cc1cccc(-n2ncc(C(=O)N3CCN(C(=O)c4ccco4)CC3)c2C2CCN(C(=O)OC(C)(C)C)CC2)c1 was read as Pf Dd2 growth inactive.
For COc1ccc(N2CC(C(=O)NCCc3ccc(F)cc3)NC2=O)cc1 (stereo unspecified) the results were Pf Dd2 growth -17%.
`COCCn1ncc(N2CCCC(CC(=O)NCc3ccc(Cl)cc3)C2)cc1=O` (stereo unspecified) gave Pf Dd2 growth 7%.
Screening CCOc1ccc(C(=O)NCCn2ccn3nc(-c4ccc(OC)cc4)cc3c2=O)cc1 returned Pf Dd2 growth inactive.
For CC(C)CC(=O)N1CCC2(CC1)NCCc1c2[nH]c2ccccc12 the results were Pf Dd2 growth -15%.
Cc1cn2nc(C(=O)Nc3ccc(C)c(F)c3)cc2c(N(C)Cc2ccccc2)n1 was read as Pf Dd2 growth 10µM*.
Screening c1cc(Cn2ccc3c(N4CCOCC4)nc(-c4cn[nH]c4)cc32)ccn1 returned Pf Dd2 growth 3%[44.1 µM].
For O=C(CN1CC2CC(C1)[C@H]1CCCC(=O)N1C2)N1CCc2ccccc21 (stereo partly specified) the results were Pf Dd2 growth -11%.
Screening Cc1ccc(CN2CCCC23Cc2ccccc2CNC3=O)cc1 (stereo unspecified) returned Pf Dd2 growth 10µM*.
Screening COc1ccc2c(CNCCc3cccs3)c(C(=O)O)n(Cc3ccc(F)cc3Cl)c2c1 returned Pf Dd2 growth inactive.
Screening Cc1c(C(=O)OCc2ccccc2)[nH]c2c1C(=O)CC(c1ccc(Cl)cc1)C2 (stereo unspecified) returned Pf Dd2 growth -2%.
CC(=O)Nc1ccc(-c2ccc(=O)n3c2[C@@H]2C[C@@H](CN(S(=O)(=O)c4cccs4)C2)C3)cc1 was read as Pf Dd2 growth inactive.
Screening COc1ccc(C2Cn3nnc(-c4noc(-c5ccccc5OC)n4)c3CO2)cc1 (stereo unspecified) returned Pf Dd2 growth inactive.
COc1ccc(OC)c(-c2cnc3[nH]cc(CC(=O)NCc4cccnc4)c3c2)c1 was read as Pf Dd2 growth inactive.
`CCCCCC(=O)N1CC[C@@H](CC(=O)N(C)CC#N)[C@@H](CC)C1` gave Pf Dd2 growth -6%[44.1 µM].
Cc1cccc(NC(=O)c2ccc(N3CC4CC(C3)[C@H]3CCCC(=O)N3C4)nc2)c1 (stereo partly specified) was read as Pf Dd2 growth inactive.
Cc1c(C(=O)NCc2ccccc2Cl)sc2nc(-c3ccc(F)cc3)cn12 was read as Pf Dd2 growth inactive.
CC(C)CCN1C(=O)CC[C@]2(C(=O)NC3CC3)CCCC[C@@H]12 was read as Pf Dd2 growth 25%.
For O=C(Cc1ccccc1)N1Cc2ccccc2CC2(CCCN2Cc2ccncc2)C1 (stereo unspecified) the results were Pf Dd2 growth 8.9µM*.
`COc1cccc(CC(=O)N2C[C@@H](Oc3ccccc3)C[C@@H]2C(=O)N2CCOCC2)c1` gave Pf Dd2 growth -12%.
For Cc1noc2ncnc(N3CCC4(CC3)CC(c3ccccc3)CN(C)C4)c12 (stereo unspecified) the results were Pf Dd2 growth 11µM*.
`Cc1ccc(-n2c(C3CCN(C(=O)c4cccc(C)c4)CC3)n[nH]c2=O)cc1` gave Pf Dd2 growth -2%.
CC[C@H]1CN(C(=O)c2ccccc2)CC[C@H]1CC(=O)N1CCOCC1 was read as Pf Dd2 growth -12%[44.1 µM].
CC(C)NC(=O)NC[C@H]1C[C@@H]2CCN1C[C@@H]2c1cc(-c2ccc3ccccc3c2)nn1C was read as Pf Dd2 growth 6.3µM*.
`NC(=O)C1CCN(CC[C@H]2CN(C(=O)Cc3ccccc3)CC[C@H]2CC(=O)O)CC1` gave Pf Dd2 growth -3%[44.1 µM].
COc1ccc(NC(=O)N[C@H]2C[C@@H](C(=O)N[C@H](Cc3c[nH]c4ccccc34)C(N)=O)N(C(C)=O)C2)cc1 was read as Pf Dd2 growth -4%.
Screening CN1CCC(C(=O)N2Cc3ccccc3CC3(CCN(C)C3)C2)CC1 (stereo unspecified) returned Pf Dd2 growth 14%.
CC(=O)N1CCC(Cc2ncc(C)n2C2CC2)C1 (stereo unspecified) was read as Pf Dd2 growth -24%.
`Cc1ccccc1CNC[C@H]1O[C@@H]2C[C@@H](CC(=O)NCc3nccn3C)O[C@@H]2[C@@H]1O` gave Pf Dd2 growth -5%[44.1 µM].
CC(C)(C)NC(=O)NCc1cc2n(n1)CCCN(C(=O)C1CCC1)C2 was read as Pf Dd2 growth 5%.
Cc1oc2c(c1C(=O)N1CCN(C3CCCC3)CC1)CN(Cc1cccc(F)c1)CC2 was read as Pf Dd2 growth 8.9µM*.
CC1=C[C@@H](CNC(=O)c2cnccn2)[C@H](C(C)C)C[C@H]1Cc1nc2ccccc2n1C was read as Pf Dd2 growth 8.9µM*.
c1ccc(O[C@H]2COCCN(C3CCOCC3)C2)cc1 was read as Pf Dd2 growth inactive.
Screening O=C1Nc2ccccc2CC12CCCN2CC1CCOCC1 (stereo unspecified) returned Pf Dd2 growth -7%.
`COC[C@@H]1CN(Cc2ccc(F)cc2F)C[C@H]1C(=O)NC1CC1` gave Pf Dd2 growth -29%.
CN1CCN(Cc2nc(C3(O)CCN(C4CCCC4)CC3)cs2)CC1 was read as Pf Dd2 growth 4%[44.1 µM].
For Cn1ccnc1CN1C(=O)NC2(CCNCC2)C1=O the results were Pf Dd2 growth 2%.
Screening COCC(=O)N1CCCC(C(=O)NCc2ccc3nsnc3c2)C1 (stereo unspecified) returned Pf Dd2 growth 0%.
`O=C(NC1CC1)C1CN(c2ccccc2)C(=O)N1` (stereo unspecified) gave Pf Dd2 growth -2%[44.1 µM].
Screening CC1(C)CC(CC(=O)N2CCN(Cc3ccccc3)CC(O)C2)CC(C)(C)N1 (stereo unspecified) returned Pf Dd2 growth -19%.
